# High-throughput results (PubChem BioAssay)
# The list is not random: actives were taken first. Their share in the collection is about 5.4%.
# HSF1 inh: HSF1 inhibition | NIH3T3-HGL HSE-luciferase, MG132-induced, luminescence 8 h; active compounds read low | activity change, negative = inhibition, % at 7.5 µM (by protocol) | actives 0.77% (n = 300,000);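 active means more than half of replicate wells show activity change below -50%, luminescence cut by over half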;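 further: luciferase reports HSF-1 transcriptional activity via heat shock element; 0% = median of DMSO wells and -100% = zero luminescence signal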
# HSF-1 act: increases HSF-1 driven luciferase reporter signal. NIH3T3-HGL HSF-1 luciferase reporter, MG132, 8 h; 100% = twice DMSO control signal. activation, % at 9 µM. actives 1.7% (n = 300,000);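 active means mean replicate activation of at least 50% with a set share of replicates each reaching 50%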;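 further: 0% = median of the neutral control wells and 100% = twice that signal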
# FXN GAA850 act: frataxin GAA850 promoter activation. AID 540364. HEK293 lucGAA850 FXN promoter luciferase reporter, 24 h; percent of 10 µM SAHA response. activation, % at 6 µM. actives 0.56% (n = 360,000);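 active means activation above the average of all compounds screened plus 3 SD, cutoff fixed separately per campaign, cut at about 7.5% in these data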;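 further: 0% = DMSO wells and 100% = 10 µM SAHA wells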
# NR0B1 inh: inhibits human nuclear receptor DAX1; HEK293 Gal4-DAX1 luciferase reporter, luminescence; inhibition, % at 6.75 µM; actives 0.99% (n = 340,000); AID 504766;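 active means inhibition above the mean over all tested compounds plus 3 SD, cut at about 4.2% in these data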;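 further: 0% = DAX1-transfected cells with DMSO and 100% = empty-vector control cells with DMSO; inhibition shows as a rise in luminescence from relieved DAX1 repression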
# Target sequence (P51843 207-470 limits assumed): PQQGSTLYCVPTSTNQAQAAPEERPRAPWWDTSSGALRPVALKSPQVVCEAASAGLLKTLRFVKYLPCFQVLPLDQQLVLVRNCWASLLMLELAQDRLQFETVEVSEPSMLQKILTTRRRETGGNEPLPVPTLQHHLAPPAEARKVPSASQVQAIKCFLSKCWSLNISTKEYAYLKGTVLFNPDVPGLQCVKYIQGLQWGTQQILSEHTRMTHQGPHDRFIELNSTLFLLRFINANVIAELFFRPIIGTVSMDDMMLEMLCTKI
# AHR activator: activators of human aryl hydrocarbon receptor; AHR-responsive luciferase reporter cells, luminescence; activation, % at 5 µM; actives 2.5% (n = 320,000); in the data active means activation above about 47%;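 further: 0% = vehicle wells and 100% = reference agonist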
# Active calls of the source: *; . = no result shown.
SMILES,HSF1 inh,HSF-1 act,FXN GAA850 act,NR0B1 inh,AHR activator
Cc1cc(C)c2c(-n3cccc3)c(C(=O)NNS(=O)(=O)c3ccc(Br)cc3)sc2n1,10.6,19.4,3.1,0.3,1.4
O=C(Nc1cccc(O)c1)c1cnn2cccnc12,-5.2,30.5,1.9,1.3,50.1*
O=C(NC1=NCCS1)C1COc2ccccc2O1 (stereo not given),-50.8*,-59.1,-10.3,-5.1,0.1
COC(=O)[C@@H](Cc1c[nH]c2ccccc12)NCc1ccc(B(O)O)cc1,.,.,1.3,0.8,.
N/C(=N\OC(=O)Cc1ccccc1[N+](=O)[O-])c1ccccn1,2.4,-4.3,3.5,-0.3,4.7
CC(C)C[C@H](NC(=O)C1CC(=O)N(c2ccc3c(c2)OCCO3)C1)C(=O)N1CCCCC1 (stereo not given in full),-3.4,-9.8,-1.0,0.0,2.6
O=C(Nc1nnc(SCc2ccc(F)cc2)s1)c1cccnc1Cl,1.5,-13.5,0.6,0.1,0.0
COc1cc2c(cc1OC)C1(CCCC1)C(N)=C2C#N,.,.,1.1,0.4,47.5*
O=S(=O)(Oc1ccc(Cl)cc1)c1cccc2cccnc12,.,.,1.0,.,3.9
COC(=O)c1ccc2nc(NC(=O)C(C)(C)C)sc2c1,-55.3*,-66.3,-7.9,-5.6,-3.0
Oc1ccc(C=Nc2ccccc2-c2nc3ccccc3[nH]2)cc1,17.8,34.4,1.5,1.1,73.7*
CCn1c2ccccc2c2c3ncc4cccn4c3ccc21,11.2,18.9,0.2,1.4,65.6*
COc1ccc(/C=N/NC(=S)Nc2c(C)n(C)n(-c3ccccc3)c2=O)cc1OC,1.0,-3.0,-1.2,5.4*,0.0
CCn1c(/C=C/c2ccccc2Cl)nc2ccccc2c1=O,15.4,7.8,2.7,1.6,18.4
N#Cc1ccccc1NC(=O)c1ccc2c(Cl)c3c(nc2c1)CCCC3,72.2,113.0*,5.9,2.9,4.9
C/C(=N\NC(=S)Nc1ccc(C(C)C)cc1)c1ccc2c(c1)OCO2,-6.6,33.5,3.5,1.5,33.6
COc1ccc(CCN2C(=O)CS/C2=N\NC(=O)c2cccs2)cc1OC,-3.8,-2.5,-1.0,1.0,69.1*
CCc1ccccc1N1CC(C(=O)O)CC1=O (stereo not given),1.8,6.2,-1.5,-0.5,1.5
O=C(CNC(=O)C12CC3CC(CC(C3)C1)C2)N1CCN(S(=O)(=O)/C=C/c2ccccc2)CC1,-8.1,-2.9,0.3,-0.2,-3.3
Oc1ccc(-c2cnc3ccccc3n2)cc1,15.4,28.8,2.8,3.0,-2.0
O=C(CNc1ccccc1)N/N=C/c1c[nH]c2ccccc12,-6.0,9.1,0.2,-0.5,50.4*
COC(=O)CSCC(=O)Nc1nnc(-c2ccccc2C)s1,-7.2,-0.1,-0.4,-1.2,-7.3
CC(C)CCN1CCN(Cc2ccc(C#CCCO)cc2)CC1CCO (stereo not given),-4.3,-5.6,2.4,-0.8,-0.9
CCCCC(=O)Nc1nc2c(s1)COc1ccccc1-2,10.6,-3.2,0.6,2.5,48.6*
CCN(Cc1ccncc1)C(=O)c1cccc(S(=O)(=O)N2CCCCC2)c1,.,.,-0.7,0.5,0.1
SMILES,HSF1 inh,HSF-1 act,FXN GAA850 act,NR0B1 inh,AHR activator
CSc1nc(N)nc2c1ncn2CC(=O)N[C@H](CO)Cc1c[nH]c2ccccc12,.,.,0.4,0.6,0.6
Cc1cccn2cc(COc3ccc(-c4ccccc4)cc3)nc12,35.7,68.9*,-1.2,-2.0,.
Clc1ccc(Nc2nc(-c3ccncc3)cs2)cc1,4.8,17.8,4.8,0.2,23.5
CCc1cc2c(=O)c(-c3ccc4c(c3)OCCO4)coc2cc1OS(C)(=O)=O,28.0,55.7*,4.1,0.2,5.1
O=C1c2ccccc2NC(c2ccccc2O)N1c1ccc(F)cc1 (stereo not given),4.3,37.0,-0.2,1.4,8.4
CC(=O)c1ccc(N2CCN(S(=O)(=O)c3ccc4c5c3CC(=O)N5CC(C)S4)CC2)cc1 (stereo not given),5.9,6.1,-3.9,-0.3,0.3
O=C(NC(=S)Nc1cccc2cccnc12)c1cccs1,109.1,155.8*,3.6,-1.2,69.5*
Cc1cnc(NC(=O)COc2ccccc2)s1,27.1,61.4*,3.2,2.6,-8.7
Cc1cc(C(=O)N/N=C/c2cc(Br)cc(Br)c2OC(=O)c2ccccc2)n[nH]1,2.2,3.4,.,.,10.9
Cc1ccccc1Nc1nc(Cl)nc(NC(C)(C)C)n1,.,.,-0.9,-2.4,.
N=c1c2c3c(sc2ncn1Nc1ccccc1)CCC3,-7.8,-2.2,0.5,.,68.4*
Cc1cc(C)cc(C(=O)Nc2nc3ccccc3[nH]2)c1,12.8,28.4,2.5,0.6,56.8*
Clc1ccc(Nc2ccc(Cl)nn2)cc1,-54.5*,-64.9,1.6,.,-5.7
CCC(=O)Nc1cccc(NC(=S)NC(=O)c2cccs2)c1,64.1,79.3*,4.9,1.7,49.7*
c1coc(C2Nc3ccccc3C3OCCC23)c1 (stereo not given),3.4,-11.8,-1.4,-0.7,-1.1
COc1ccccc1CN(C)CC(=O)NC1CCCc2ccccc21 (stereo not given),10.4,-0.9,-1.0,0.6,-1.6
Cn1c(O)c(C2=c3ccccc3=NC2=O)sc1=Nc1ccc(Cl)cc1,-4.5,14.6,3.2,-1.5,55.9*
O=C(Nc1nc2ccc(F)cc2s1)c1ccccn1,59.5,110.4*,.,.,37.0
CC1(C)CC(=O)C2=C(C1)NC(Nc1nc3ccccc3o1)=NC2c1ccccn1 (stereo not given),-4.6,2.1,-0.3,-0.1,4.5
CCC(=O)Nc1nc2ccc(NC(C)=O)cc2s1,11.1,12.1,0.1,-1.2,75.8*
CCC1c2ccc(C)n2CCN1C(=O)Nc1ccccc1OC (stereo not given),2.0,18.7,5.8,1.2,48.0*
CCC1(C)NC(=O)N(CC(=O)NCC(=O)Nc2c(C)cc(C)cc2C)C1=O (stereo not given),.,.,2.5,-0.5,-0.4
Cc1[nH]c2c([N+](=O)[O-])cccc2c1C,2.6,5.5,0.6,4.2*,4.7
NC(=O)c1cc([N+](=O)[O-])ccc1NCCc1ccccc1,1.6,5.6,5.6,0.7,.
COc1ccc(/C=N/Nc2cc(C)nc3c(C)cccc23)cc1,9.9,32.5,0.9,-0.7,70.8*
SMILES,HSF1 inh,HSF-1 act,FXN GAA850 act,NR0B1 inh,AHR activator
Cc1ccc(-c2noc(CCC(=O)Nc3ccccc3C)n2)cc1,-2.4,-4.4,-3.4,1.9,1.6
O=C(NCC1CC1)c1ccc2c3n(nc2c1)-c1ccccc1CO3,30.3,57.9*,3.3,-1.5,-8.5
CCOc1cc(/C=N/NC(=O)Cn2nc([N+](=O)[O-])cc2C)cc(Br)c1OCc1ccccc1C,27.7,70.7*,1.1,0.3,1.6
Cc1ccccc1NC(=O)COc1ccc(Br)cc1CNCCCO,-0.3,13.3,-2.7,5.2*,2.2
O=C(COC(=O)c1ccc(Cl)c(S(=O)(=O)N2CCCCC2)c1)NC1CCCCC1,.,.,-0.7,1.5,.
COc1ccccc1-c1nc(-c2ccc(Br)cc2)no1,38.9,55.4*,3.5,2.4,64.4*
CC#CC[N+](C)(C)CCCCCCCCCCCC,35.8,88.5*,-4.6,-0.8,-3.7
Cc1ccccc1NC(=O)N1C2CCCC1CC(NC(=O)C1CC1)C2 (stereo not given),-69.9*,-76.4,1.8,0.5,-0.9
